In ChEMBL document CHEMBL4513141, “CO-ADD screening of NIH (USA) - Clinical Collection” (2021) one finds Inhibition data, which are given here for 42 compounds.

One test deals with Staphylococcus aureus. The following applies: Concentration 20 uM; ASSAY_TEST Inhibition of Bacterial Growth; detection method Absorption (OD600); MEDIA CAMHB; plate type 384well; NBS; CORNING #3640; time 18 hr.
The test system of a further test is Escherichia coli. The following applies: Concentration 20 uM; ASSAY_TEST Inhibition of Bacterial Growth; detection method Absorption (OD600); MEDIA CAMHB; plate type 384well; NBS; CORNING #3640; time 18 hr.

Measured potencies and affinities stand elsewhere.

As for `CC(C)[C@]12O[C@H]1[C@@H]1O[C@]13[C@]1(O[C@H]1C[C@H]1C4=C(CC[C@@]13C)C(=O)OC4)[C@@H]2O` [TRIPTOLIDE], the Inhibition with Staphylococcus aureus is reported as 14.16%; in the test on Escherichia coli, -9.75%.
On the same counts, the results for `Cl.O[C@@H]1CCCC[C@H]1N1CCC(c2ccccc2)CC1` are 14.8% and 1.48%.
Taken in the same sequence, the figures for `Cc1c(OCC(F)(F)F)ccnc1C[S+]([O-])c1nc2ccccc2[nH]1` (centres undefined) [LANSOPRAZOLE] were 16.66% and -0.87%.
For `COCCCOc1ccnc(C[S+]([O-])c2nc3ccccc3[nH]2)c1C` (centres undefined) [RABEPRAZOLE], the Inhibition in the test on Staphylococcus aureus came to 10.37%; in the test on Escherichia coli, 7.16%.
Taken in the same sequence, the figures for `Cc1ccc(-c2nc3ccc(C)cn3c2CC(=O)N(C)C)cc1.Cc1ccc(-c2nc3ccc(C)cn3c2CC(=O)N(C)C)cc1.O=C(O)C(O)C(O)C(=O)O` [ZOLPIDEM TARTRATE] were 4.54% and -2.63%.
For the compound `C[C@]12CCC(=O)C[C@@H]1CC[C@@H]1[C@@H]2CC[C@@]2(C)[C@H]1CC[C@]2(C)O` [MESTANOLONE], the Inhibition in the test on Staphylococcus aureus is listed as -23.2%; in the test with Escherichia coli it was 5.51%.
Take `CN1CCN(C2=Nc3cc(Cl)ccc3Nc3ccccc32)CC1` [CLOZAPINE]: the Inhibition in the test with Staphylococcus aureus is on record as -2.25%; in the test on Escherichia coli, -7.08%.
On the same counts, the results for `COC(=O)C[C@](O)(CCCC(C)(C)O)C(=O)O[C@@H]1C(OC)=C[C@]23CCCN2CCc2cc4c(cc2[C@H]13)OCO4` [OMACETAXINE MEPESUCCINATE] are 10.39% and 7.87%.
On the same counts, the results for `C[C@]12CC(C=O)=C(O)C[C@@H]1CC[C@@H]1[C@@H]2CC[C@@]2(C)[C@H]1CC[C@]2(C)O` are 4.66% and 7.86%.
For the compound `C[C@]12Cc3c[nH]nc3C[C@@H]1CC[C@@H]1[C@@H]2CC[C@@]2(C)[C@H]1CC[C@]2(C)O` [STANOZOLOL], the Inhibition in the test with Staphylococcus aureus was -5.12%; with Escherichia coli it was 3.01%.
Taken in the same sequence, the figures for `CCOC(=O)c1ncn2c1CN(C)C(=O)c1cc(F)ccc1-2` [FLUMAZENIL] were -0.36% and -2.76%.
Taken in the same sequence, the figures for `CC[C@]1(O)CC[C@H]2[C@@H]3CCC4=CCCC[C@@H]4[C@H]3CC[C@@]21C` [ETHYLESTRENOL] were -6.51% and 3.02%.
As for `CN1CC[C@@]23CCCC[C@@H]2[C@@H]1Cc1ccc(O)cc13.O=C(O)C(O)C(O)C(=O)O`, the Inhibition was determined as 4.84% in the test on Staphylococcus aureus and 6.67% in the test with Escherichia coli.
On the same counts, the results for `CC(C)(C)NCC(O)c1cc(O)cc(O)c1.O=S(=O)(O)O` (centres undefined) are 5.47% and 5.21%.
Consider `CCC(COC(=O)c1cc(OC)c(OC)c(OC)c1)(c1ccccc1)N(C)C.O=C(O)/C=C\C(=O)O` (centres undefined), for which the Inhibition in the test on Staphylococcus aureus was found to be 4.02%; in the test with Escherichia coli, 7.24%.
As for `O.O=P1(N(CCCl)CCCl)NCCCO1` (centres undefined) [CYCLOPHOSPHAMIDE], the figures for the Inhibition with Staphylococcus aureus and in the test with Escherichia coli were 2.64% and 1.99%, respectively.
Taken in the same sequence, the figures for `CC(C)NCC(O)c1ccc(O)c(O)c1.Cl` (centres undefined) [ISOPROTERENOL HYDROCHLORIDE] were 7.54% and -1.63%.
Turning to `Cl.N=C(N)NC(=O)c1nc(Cl)c(N)nc1N.O.O` [AMILORIDE HYDROCHLORIDE], the results for the Inhibition in the test with Staphylococcus aureus and in the test with Escherichia coli were 11.17% and 2.12%, respectively.
Taken in the same sequence, the figures for `CN1[C@@H]2CC[C@H]1CC(OC(=O)C(CO)c1ccccc1)C2` (some centres undefined) were 1.53% and -5.78%.
In the case of `Cl.O.Oc1cc2c(cc1O)[C@H]1c3ccccc3CN[C@@H]1CC2`, the Inhibition with Staphylococcus aureus is recorded as 11.17%; in the test with Escherichia coli it was 6.66%.
Regarding `NC1=NC(=O)C(c2ccccc2)O1` (centres undefined) [PEMOLINE], the Inhibition stood at 13.44% in the test on Staphylococcus aureus and 0.76% with Escherichia coli.
Regarding `CCCC(C)(COC(N)=O)COC(=O)NC(C)C` (centres undefined) [CARISOPRODOL], the Inhibition in the test on Staphylococcus aureus is listed as -20.34%; in the test on Escherichia coli it was 4.18%.
As for `COC(=O)N1CCN(C(=O)Cc2ccc(Cl)c(Cl)c2)C(CN2CCCC2)C1.O=C(O)/C=C/C(=O)O` (centres undefined), the values for the Inhibition in the test with Staphylococcus aureus and in the test on Escherichia coli were 12.27% and 2.23%, respectively.
Consider `O=C1Nc2ccc(Cl)cc2C(c2ccccc2Cl)=NC1O` (centres undefined) [LORAZEPAM], for which the Inhibition is reported as -3.94% in the test on Staphylococcus aureus and 2.56% in the test on Escherichia coli.
On to `C#CCN(C)[C@H](C)Cc1ccccc1.Cl` [SELEGILINE HYDROCHLORIDE], for which the Inhibition with Staphylococcus aureus was -22.3%; in the test on Escherichia coli it was 3.38%.
Taken in the same sequence, the figures for `Cl.O=C1c2cccc3c2[C@H](CCC3)CN1[C@@H]1CN2CCC1CC2` [PALONOSETRON HYDROCHLORIDE] were 8.38% and 4.34%.
Taken in the same sequence, the figures for `CNC(=O)Oc1ccc2c(c1)[C@]1(C)CCN(C)C1N2C.CNC(=O)Oc1ccc2c(c1)[C@]1(C)CCN(C)C1N2C.O=S(=O)(O)O` (some centres undefined) were 12.91% and -3.79%.
Taken in the same sequence, the figures for `CS(=O)(=O)O.O=C(O[C@@H]1C[C@@H]2C[C@H]3C[C@H](C1)N2CC3=O)c1c[nH]c2ccccc12` were 5.34% and 6.66%.
Consider `CNS(=O)(=O)Cc1ccc2[nH]cc(CCN(C)C)c2c1.O=C(O)CCC(=O)O` [SUMATRIPTAN SUCCINATE], for which the figures for the Inhibition with Staphylococcus aureus and in the test with Escherichia coli were 12.49% and 0.9%, respectively.
With `CS(=O)(=O)Nc1ccc(Cc2noc(-c3ccc4[nH]cc(CCN)c4c3)n2)cc1.O.O`, the Inhibition is reported as 12.02% in the test on Staphylococcus aureus and 7.87% with Escherichia coli.
On the same counts, the results for `Cc1ncc2n1-c1ccc(Cl)cc1C(c1ccccc1F)=NC2.Cl` [MIDAZOLAM HYDROCHLORIDE] are -27.39% and 7.58%.
Taken in the same sequence, the figures for `CCCN1C[C@H](CSC)C[C@@H]2c3cccc4[nH]cc(c34)C[C@H]21.CS(=O)(=O)O` [PERGOLIDE MESYLATE] were 12.62% and 4.25%.
Taken in the same sequence, the figures for `CN(C)CCC=C1c2ccccc2CCc2ccccc21.Cl` [AMITRIPTYLINE HYDROCHLORIDE] were 5.1% and 1.2%.
Take `COc1cc2c(cc1OC)[C@@]13CCN4CC5=CCO[C@H]6CC(=O)N2[C@H]1[C@H]6[C@H]5C[C@H]43` [BRUCINE]: the Inhibition with Staphylococcus aureus is 7.1%; in the test with Escherichia coli, -1.43%.
On the same counts, the results for `Cc1nnc2n1-c1ccc(Cl)cc1C(c1ccccc1)=NC2` [ALPRAZOLAM] are 16.72% and 0.08%.
Taken in the same sequence, the figures for `CN1CCC[C@H]1c1cccnc1` [NICOTINE] were -15.48% and 6.98%.
Taken in the same sequence, the figures for `Cl.O=C1CC[C@@]2(O)[C@H]3Cc4ccc(O)c5c4[C@@]2(CCN3CC2CC2)[C@H]1O5` [NALTREXONE HYDROCHLORIDE] were 14.26% and 5.04%.
As to `CN1CCN2c3ncccc3Cc3ccccc3C2C1` (centres undefined) [MIRTAZAPINE], the Inhibition in the test on Staphylococcus aureus was -16.68%; in the test with Escherichia coli it was -1.97%.
Taken in the same sequence, the figures for `CC(C)CC(N(C)C)C1(c2ccc(Cl)cc2)CCC1` (centres undefined) [SIBUTRAMINE] were 0.87% and 6.8%.
Taken in the same sequence, the figures for `CC(O)(CS(=O)(=O)c1ccc(F)cc1)C(=O)Nc1ccc(C#N)c(C(F)(F)F)c1` (centres undefined) [BICALUTAMIDE] were -1.51% and 6.59%.
As to `CC(C)C(=O)Nc1ccc([N+](=O)[O-])c(C(F)(F)F)c1` [FLUTAMIDE], the Inhibition in the test with Staphylococcus aureus came to 10.52%; with Escherichia coli it was 4.1%.
As for `CN(C)CCOc1ccc(/C(=C(/CCCl)c2ccccc2)c2ccccc2)cc1.O=C(O)CC(O)(CC(=O)O)C(=O)O` [TOREMIFENE CITRATE], the Inhibition is given as 24.11% with Staphylococcus aureus and -1.37% in the test on Escherichia coli.

A word on the Inhibition: it is the drop in the measured response relative to a control, in per cent.
